# An excerpt weighted towards active compounds, which were near 2% of everything screened.
# GalR3 antagonist – human GalR3 antagonism; O60755; HEK293 GalR3-CNG cAMP membrane potential fluorescence; galR3 body fused to GalR1 C-terminus; inhibition, % at 3 µM; hit rate 0.44% among 360,000;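 active means inhibition above the screen-wide average plus 3 SD, cut at about 13% in these data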;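 further: forskolin and galanin both at EC90 stimulate the cells; cAMP rise reported by CNG channel membrane potential dye signal; 0% = forskolin plus galanin with DMSO and 100% = forskolin alone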
# Target sequence (O60755 1-299 limits assumed): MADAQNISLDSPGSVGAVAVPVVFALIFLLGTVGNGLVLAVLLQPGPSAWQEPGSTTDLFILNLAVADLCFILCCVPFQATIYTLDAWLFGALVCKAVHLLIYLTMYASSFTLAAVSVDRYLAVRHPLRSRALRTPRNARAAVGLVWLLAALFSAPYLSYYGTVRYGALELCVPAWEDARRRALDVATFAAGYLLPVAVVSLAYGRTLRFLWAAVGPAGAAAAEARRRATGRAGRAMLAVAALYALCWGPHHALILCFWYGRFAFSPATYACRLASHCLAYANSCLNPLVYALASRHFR
# COUP-TFII inh – inhibitors of human COUP-TFII (NR2F2); AID 686940; hit rate 0.7% among 370,000; HEK293T NGFI-A luciferase reporter, luminescence; P24468; inhibition, % at 8.6 µM;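 active means inhibition above a per-plate cutoff, mean inhibition of test wells between control levels plus 3 SD, cut at about 38% in these data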;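 further: cells cotransfected with COUP-TFII expression vector driving the NGFI-A reporter; 0% = median of COUP-TF2 test wells and 100% = reporter-only cells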
# Gli-Sufu antag – antagonists of Gli-Sufu signaling | inhibition, % at 5 µM | AID 588413 | hit rate 0.74% among 340,000 | Sufu-KO-LIGHT fibroblasts, Gli luciferase reporter luminescence;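 active means inhibition above about 55%, limit read from the data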;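 further: 0% = DMSO-treated cells and 100% = wells with medium but no cells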
# 697 NFkB inh – inhibitors of the PMA/ionomycin-induced NF-kB reporter in 697 B cells | 697 B-cell NF-kB luciferase reporter, 16 h | inhibition, % at 4 µM | hit rate 0.33% among 330,000 | AID 435022; in the data active means inhibition above about 35%
# Jurkat NFkB inh – inhibitors of the PMA/ionomycin-induced NF-kB reporter in Jurkat cells. PMA/ionomycin-induced NF-kB luciferase reporter, luminescence. inhibition, % at 4 µM. hit rate 0.53% among 330,000. AID 435003; in the data active means inhibition above about 50%
# 697 NFkB conf – inhibitors of the PMA/ionomycin-induced NF-kB reporter in 697 B cells, retest; shares compounds with 697 NFkB inh; 697 B-cell NF-kB luciferase, 16 h; hit rate 35% among 2,000; AID 449746; inhibition, % at 4 µM; in the data active means inhibition mostly above about 28%, no sharp cut-off; inactive means mostly below about 22%
# Active calls of the source: *; i = inactive; / = no result given.
SMILES,GalR3 antagonist,COUP-TFII inh,Gli-Sufu antag,697 NFkB inh,Jurkat NFkB inh,697 NFkB conf
CCN(CC)c1ccc(/C=N/N=C(c2ccccc2)c2ccccc2)c(O)c1,-5.4,-0.7,2.1,35.4*,9.0,26.6*
Cc1ccc(/C=C2\SC(=S)N(CCCC(=O)Nc3ccc(O)cc3)C2=O)cc1,-2.1,30.8,42.2,92.2*,-1.0,90.1*
COc1ccc(S(=O)(=O)N2c3ccc(F)cc3CCC2C)cc1 (stereo not given),3.8,-43.9,50.4,7.2,39.9,/
Cc1ccc(-c2c(NC(=O)C3CC3)nc3ncccn23)cc1,/,0.4,/,/,/,/
CCCC(=O)Nc1ccc(Sc2ccc([N+](=O)[O-])cc2)cc1,-2.6,-11.3,-3.0,41.4*,41.3,35.0*
O=C(CCCN1C(=O)S/C(=C\C=C\c2ccccc2)C1=O)Nc1ccc(O)cc1,-1.7,-5.8,30.8,39.5*,-32.5,32.0*
COCCn1c(SC(C)C(=O)Nc2ncc(Cl)cc2Cl)nc2ccccc21 (stereo not given),3.2,-40.3,-1.1,-250.8,-15.1,-205.9
O=S1(=O)c2c(cccc2N2CCSCC2)Oc2ccccc2CN1Cc1cn(Cc2ccc(Cl)cc2)nn1,/,15.0,/,/,/,/
CCC(=O)Nc1ccc(-c2ccc(N3CCC(C)CC3)nn2)cc1,/,/,-52.0,-152.3,-54.2,/
CCc1ccccc1Nc1nc(N)nc(COC(=O)c2cccn2C)n1,-5.2,-48.6,-22.4,-324.0,-92.5,-118.0
COc1ccc(-c2nn(C)c3sc(C(=O)N4CCOCC4)cc23)cc1OC,0.2,-3.9,2.1,36.8*,15.9,3.7
CCOC(=O)CC[C@@]1(C(=O)OCC)C[C@@H](CC(=O)N2CCSCC2)C(=O)N2CCCC=C21,/,0.9,/,/,/,/
O=C(c1cccc(S(=O)(=O)N2CCc3ccccc32)c1)N1CCN(c2ccccn2)CC1,-8.6,-34.8,19.6,i,-60.0,i
CCOc1ccc(CNC(=O)c2cc3oc4ccccc4c3n2C)cc1,-3.3,-23.3,17.6,-389.0,-59.5,-185.9
O=C(Nc1ccc2c(c1)OCO2)c1ccccn1,-5.1,-32.0,-56.6,-85.7,-90.5,/
O=C(CSc1nnc(-c2cccs2)o1)Nc1cc(Cl)cc(Cl)c1,/,-49.6,/,/,/,/
COc1ccc(-c2coc3c(C(=O)Nc4cc(OC)c(OC)c(OC)c4)cccc23)c(C)c1,-7.7,36.5,/,/,/,/
CCC(CC)C(=O)Nc1ccc(Sc2ccc([N+](=O)[O-])cc2)cc1,-6.7,-13.9,11.3,36.8*,30.5,29.6*
CN1C(=O)CC(N2CCN(c3ccc(Cl)cc3)CC2)C1=O (stereo not given),-3.4,-6.4,-1.0,23.5,-2.7,/
CNC(=O)c1ccc(Nc2nnc(-c3ccc(O)cc3)c3ccccc23)cc1,-7.7,2.7,-13.3,-9.0,-4.3,/
O=C1C(=O)N(Cc2ccc(-c3ccccc3)cc2)c2ccc(OC(F)(F)F)cc21,/,-23.4,/,/,/,/
CCc1nc(SCC(=O)N2c3ccccc3CC2C)c2c(C)c(C)sc2n1 (stereo not given),-9.8,-29.2,16.4,i,-56.0,i
CC(C)c1nc2oc3c(NCC4CCCO4)ncnc3c2c2c1CCC2 (stereo not given),0.5,-0.4,4.5,42.1*,6.8,24.5
CCOC(=O)c1cc(CC)sc1N1C(=O)CC(Sc2ncccc2C(=O)O)C1=O (stereo not given),-2.9,-0.6,2.8,46.3*,-13.2,3.6
COC(=O)C1CN(C2CCCC2)CCS(=O)(=O)N1Cc1ccc(C)cc1 (stereo not given),/,6.9,/,/,/,/
CCCCNC(=O)C[C@@H]1C(=O)N(Cc2ccc(OC)cc2)C2=CCN(C(=O)OC(C)(C)C)C[C@]21C(=O)OCC,/,15.3,/,/,/,/
CCCC(=O)N1c2ccccc2[C@@H](N(C(C)=O)c2ccccc2)C[C@H]1C,-5.0,-2.8,29.7,17.6,-0.5,/
CCOc1ccccc1CNC(=O)c1cc2oc3ccccc3c2n1CC,-5.7,-14.4,13.3,-279.9,-19.0,-96.8
